# PubChem BioAssay (NCI)
# This is part of a sample that, as a whole, favours compounds with a hit. Of some 83,000 tested, about 20% had one in any assay.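 How to read the values: 0–100, growth inhibition (40 = 60% inhibited); 0, no net growth; -100 to 0, cell death (-40 = 40% of starting cells died; -100 = all dead).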 Values without a mark were called inactive. Calls of active or inactive are those of the source. How the source made its calls: active means growth percent below 10; inactive means the rest.
# Test system: HT29 colon
# Experiment: NCI-60 one-dose screen, 48 h (100 = growth as untreated, 0 = no growth, -100 = all killed)
# Conditions: 10 µM unless noted
row,SMILES,growth
1,COc1cc(-c2ccc[nH]2)[nH]c1/C=C1\N=C(C)C(CC(=O)OCC(C)(C)C)=C1C,-59.9% (active)
2,N#Cc1c(-c2ccc(Br)cc2)nc2c(N=Nc3ccc(S(N)(=O)=O)cc3)c(N)nn2c1N,42.8%
3,O=[N+]([O-])c1ccccc1Nc1ccc2ccccc2c1,94.1%
4,c1ccc(Nc2nc3c(s2)CCc2c[nH]cc2-3)nc1,100%
5,COc1ccc2cc(C(=O)N3CCC([C@@H](C)C(=O)NCc4ccc5c(c4)OCO5)CC3)[nH]c2c1,89.6% [50 µM]
6,Nc1cc(C(=O)O)cc(-n2c(O)c(C=C3N=c4ccccc4=N3)sc2=S)c1,108%
7,CC1(C)N=C(N)N=C(N)N1c1cc(Cl)ccc1Cl,24.8%
8,CC/C(=C(\c1ccc(Cl)cc1)c1ccc(OCCN2CCCCC2)cc1)c1ccc(O)cc1,-37.2% (active)
9,O=C1O[C@@H](c2ccccc2Cl)[C@@H]2c3cc4c(cc3CCN12)OCO4,86.4%
10,C=CCn1cc(-c2nc3ccccc3s2)c2cc(-c3ccc4c5c(cccc35)C(=O)N(CCO)C4=O)ccc21,98.2%
11,CCOC(=O)C#Cc1c(C(=O)OCC)nnn1[C@@H]1O[C@H](COC)[C@@H](OC)[C@H]1OC,24.9%
12,O=C(/C=C/c1ccccc1Cl)c1cccc(OCCCCOc2cccc(C(=O)/C=C/c3ccccc3Cl)c2)c1,96.9%
13,Nc1nc2ccccc2c2c(=O)c3cc(Cl)ccc3sc12,102%
14,C=CC(=O)Nc1cccc(Oc2nccc(Nc3nnc(-c4ccc(Br)cc4)s3)n2)c1,116%
15,CC/C(=C(/c1ccc(O)cc1)c1ccc(OCCN2CCCCC2)cc1)c1ccc(OC)cc1,4.3% (active)
16,CNC(=O)c1cc(Oc2ccc3c(c2)sc2nc(-c4ccc(NC(=O)[C@@H](NC(=O)OC)C(C)C)cc4)cn23)ccn1,72.1%
17,Cn1c(=O)[nH]c(=O)c2nc3c(nc21)-c1ccccc1C3=O,101%
18,COC1C(O)CC(OC2CC(OC3CC(O[C@@H]4C(=O)c5c(cc6cc(OC7CC(OC8CC(O)C(O)C(C)O8)C(O)C(C)O7)c(C)c(O)c6c5O)CC4[C@H](OC)C(=O)O)OC(C)C3O)OC(C)C2O)OC1C (stereo partly specified),20.3%

row,SMILES,growth
1,N#CC1=C(N)Oc2c(sc3c(F)cccc23)C1c1ccc([N+](=O)[O-])cc1 (stereo unspecified),-13.6% (active)
2,COc1ccc(/C=C(/C(=O)N2CCNCC2)c2cc(OC)c(OC)c(OC)c2)cc1O,88.1%
3,Cc1ccc(NC(=O)c2cc3ccccc3cc2O)c(C)c1,104%
4,N#Cc1c(-c2ccccc2)nc2c(c(-c3ccccc3)nn2-c2ccccc2)c1-c1ccc(N2CCCCC2)cc1,110%
5,O=C(Nc1ccccc1O)c1ccc(CNc2ccnc(C(F)(F)F)c2)cc1,75.8%
6,COc1cc(/C=C2\C(=O)N(CCCOc3cc(O)c4c(=O)cc(-c5ccccc5)oc4c3)c3ccccc32)cc(OC)c1O,-16.1% (active)
7,CN1C(=O)N2CN3CCCN(C3)CN3C(=S)NC1C23 (stereo unspecified),95.2%
8,O=c1oc2ccccc2cc1-c1nn(-c2ccccc2)cc1-c1nn[nH]n1,104%
9,COc1cc(OC)c2c(=O)c3c(CC=C(C)C)cc(OC)c(O)c3oc2c1,95.4%
10,COC(=O)c1c2c(c[n+]([O-])c1C)C(=O)C=C(NCc1ccccc1)C2=O,0.45% (active)
11,N#C/C(=C\c1ccc(-c2cccc(Cl)c2)o1)C(=O)Nc1ncc(Cc2ccc(Cl)cc2)s1,70.5%
12,O=C(/C=C/c1ccccc1)c1ccc(-n2cc(CN3CCN(c4cc5c(cc4F)c(=O)c(C(=O)O)cn5C4CC4)CC3)nn2)cc1,79.2%
13,N#Cc1ccc(/C=C/c2cn(-c3ccccc3)nc2-c2cccc([N+](=O)[O-])c2)cc1,53.2%
14,c1ccc(Cn2cc3c(c2-c2ccccc2)CCc2cnoc2-3)cc1,30.1%
15,NCCCNc1nc2ccccc2c2c(=O)c3cc(Cl)ccc3sc12,-45.4% (active)
16,Cc1cc(C)c2c(c1)N(C)c1ncnc(-n3c(C)nc4cc(C)ccc43)c1CC2C (stereo unspecified),34.3%
17,CSc1ccc2c3c(n(CCCn4ccnc4)c(=O)c2c1)-c1ccccc1C3=O,27.1%
18,COc1ccc(C(=O)/C=C/c2ccccc2)cc1S(N)(=O)=O,63.6%
